The list is not random: actives were taken first. Their share in the collection is about 19%.
KB-3-1 tox: KB-3-1 parental cell cytotoxicity. KB-3-1 viability, CellTiter-Glo ATP luminescence, 72 h. Potency, µM (doses to about 46.1 µM), most hits filed as cytotoxic. hit rate 1.4% among 400,000; also: nearly all actives have a fitted effect of over 60% in size
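Luminescent ATP read-out (CellTiter-Glo) measures survival of drug-naive KB-3-1 cells after 72 h compound exposure at 37 °C. Titration series was screened from lowest to highest concentration, with DMSO vehicle plates as background controls.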
KB-V1 cytotox: kills drug-selected multidrug resistant KB-V1 cells; KB-V1 MDR cells viability, CellTiter-Glo, 72 h; Potency, µM (doses to about 46.1 µM), usual class: cytotoxic; hit rate 3.4% among 400,000; AID 1347076; also: nearly all actives have a fitted effect of over 60% in size
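Cytotoxicity via CellTiter-Glo luminescence after 72 h compound exposure at 37 degrees C. Cells: drug-selected KB-V1 line, DMEM phenol-red free plus 10% FBS. Compounds tested at multiple concentrations; normalized data fitted to concentration-effect curves.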
DT40 TDP1 CPT: growth inhibition of DT40 Tdp1-/-;hTDP1 cells with camptothecin (screen for TDP1 inhibitors); Potency, µM (series often up to 46.2 µM), for inactives: at the top dose activity change, negative = growth inhibition, most hits filed as inhibitors; chicken DT40 Tdp1-/-;hTDP1 cells + 20 nM CPT, ATP luminescence, 48 h; hit rate 12% among 420,000; also: nearly all actives have a fitted effect of over 55% in size
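Cell growth measured by CellTiter-Glo luminescence after a minimum 48 h, 37 C compound exposure with 20 nM CPT in Tdp1-knockout DT40 cells stably expressing hTDP1, seeded 400/well; qHTS titration format.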
HT1080NT lethal: kills 2HG-producing HT-1080-NT fibrosarcoma cells | hit rate 1.6% among 360,000 | AID 686970 | Potency, µM (doses to about 46.1 µM), without a hit: at the highest dose activity, negative = less viability, most hits filed as cytotoxic | HT-1080-NT fibrosarcoma viability, CellTiter-Glo ATP luminescence, 48 h;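 also: NT is the 2HG producing partner of a matched IDH1 knockdown line; 0% = DMSO-treated cells and -100% = media-only wells without cells; nearly all actives have a fitted effect of over 55% in size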
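750 cells/well, RPMI + 5% FBS; 2 h settle, compound pin-transfer, 48 h at 37 degrees C. CellTiter-Glo 10 min RT, luminescence. Normalized to DMSO and media-only wells.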
DT40 TDP1 no CPT: qHTS for Inhibitors of human tyrosyl-DNA phosphodiesterase 1 (TDP1): qHTS in cells in absence of CPT; DT40 Tdp1-/- hTDP1 cells, no CPT, ATP luminescence, 48 h; Potency, µM (doses to about 46.2 µM), inactives show at the highest dose activity change, negative = growth inhibition, usual class: inhibitors; hit rate 15% among 420,000; AID 686978, 2013; also: nearly all actives have a fitted effect of over 55% in size
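Stably hTDP1-transfected Tdp1-null chicken DT40 cells were treated with library compounds minus camptothecin and grown for at least 48 hr at 37 °C, after which cellular ATP was quantified by luminescence.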
HT1080 IDH1KD tx: kills HT-1080 cells with IDH1 knockdown; hit rate 2% among 360,000; HT-1080 IDH1 knockdown viability, ATP luminescence, 48 h; Potency, µM (top dose mostly 46.1 µM), without a hit: at the top dose activity, negative = toxicity, hits mostly cytotoxic; AID 686971;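 also: 0% = DMSO wells and -100% = cell-free medium wells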
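IDH1KD HT-1080 cells, 750/well, RPMI + 5% FBS; compound pinned after 2 h settling; 48 h, 37 °C; CellTiter-Glo luminescence; % activity normalised to DMSO and no-cell wells; curves fitted, classed by r2 and efficacy.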
Numbers without * were called inactive; i = inactive; ? = inconclusive; . = no result shown; [ ] = remark or other dose. Calls follow the shape of the dose curve; as a rule, active = well fitted curve in the direction sought with a large enough effect; inconclusive = small, poorly fitted or top-dose-only effect, or another doubt; inactive = no such curve, though single readings can be large; an effect the other way counts as inactive or inconclusive. Unless noted, % is scaled to controls: 0 for no effect and ±100 for the full control effect; potency is read from the fitted curve at half-maximal effect.

SMILES	KB-3-1 tox	KB-V1 cytotox	DT40 TDP1 CPT	HT1080NT lethal	DT40 TDP1 no CPT	HT1080 IDH1KD tx
CC(C)C[C@H]1CN=C(Nc2ccccc2)N1CC1CCC1	?	i	?	-1%	?	-2%
CCOC(=O)[C@]12CCCC=C1N(Cc1ccccc1)C(=O)[C@H](CC(=O)NCc1cccc(C(F)(F)F)c1)C2	i	?	?	29µM*	?	?
CCSC(=O)N1c2ccc(OC)cc2C=CC1C#N (stereo unspecified)	0.65µM*	0.73µM*	0.0082µM*	0.46µM*	0.0052µM*	?
Cc1cc(C)cc(NC(=O)CN2C(=O)CSc3ccc(S(=O)(=O)N(C)C)cc32)c1	i	i	21µM*	.	16µM*	.
Cn1c(CC(=O)NC(C)(C)CO)c(Sc2ccccc2)c2ccccc21	i	i	15µM*	-26%	16µM*	-20%
CCOc1ccc(C2CC(c3c(O)n(C4CCCCC4)c(=O)[nH]c3=O)=Nc3ccccc3S2)cc1 (stereo unspecified)	i	i	-3%	.	1%	.
COC(=O)Cn1c(=NC(=O)c2ccc(OC)c(OC)c2)sc2cc(OC)ccc21	i	i	?	?	?	?
O=c1c(=O)n(CCO)n(CCO)c(=O)n1CCO	i	i	13%	-4%	1%	0%
Cc1ccc2c(c1)CN(C(=O)CC(c1ccccc1)c1ccco1)CC(C)O2 (stereo unspecified)	.	.	0%[9.04 µM]	.	?	.
O=[N+]([O-])c1cc(-c2cccnc2)n[nH]1	i	i	26%	4%	-15%	8%
N#CC(=Nc1cccc(F)c1)C1=C(O)c2ccccc2C1=O	i	i	-2%	5%	-4%	3%
OC(c1ccccc1)c1nc(-c2cncnc2)cs1 (stereo unspecified)	i	i	9%	14%	-10%	2%
NC(=O)CC(NC(=O)c1ccccc1)c1ccc(N2CCC(Cc3ccccc3)CC2)c([N+](=O)[O-])c1 (stereo unspecified)	?	?	7.3µM*	-29%	5.2µM*	?
CSc1cccc(NC(=S)N(Cc2ccc(C)cc2)Cc2cccnc2)c1	i	?	?	-2%	21µM*	-7%
CCc1ccc(NS(=O)(=O)c2ccc3[nH]c(=O)[nH]c3c2)cc1	i	?	5%	9%	-8%	26%
Cc1ccccc1-n1c(SCC(=O)N2CCN(c3ccccc3)CC2)nnc1-c1ccncc1	i	3.7µM*	16µM*	8%	21µM*	2%
NNC(=O)c1cccc(Cn2cc(Br)c([N+](=O)[O-])n2)c1	i	i	?	-18%	?	?
CC(C)(C)OC(=O)NCCCC[C@H](NC(=O)c1nc[nH]c1C(=O)NCc1ccc(CNC(=O)OC(C)(C)C)cc1)C(=O)OC(C)(C)C	i	i	?	-18%	16µM*	0%
COC(=O)c1ccc(NC(=O)[C@H](C)NC(N)=O)cc1	i	i	4%	-11%	12%	-11%
Cc1c(-n2cc(C(=O)O)c(=O)c3cc(F)c(N4CCCC4)c(F)c32)c(=O)n(-c2ccccc2)n1C	i	i	16µM*	-4%	23µM*	-5%
CCCCCCCCCC(=O)N[C@@H]1c2cc(OC)c(OC)cc2C[C@H]1O	i	i	?	-4%	16µM*	-5%
CN(C)Cc1ccccc1-c1cc(N(C)Cc2ccco2)ncn1	.	.	-3%	.	-3%	.
CCOc1ccccc1OCCCC(=O)N1CCN(S(=O)(=O)c2ccc(Cl)cc2)CC1	i	i	?	-1%	18µM*	-2%
